Test results reported in the supplement of paper PMC11417369.
± gives the standard deviation of the averaged measurements. In all, about 25,000 sequences were measured (“ln(normalized median fluorescence intensity)”: median about 10, highest 2% from about 12 on). Many of the other results were omitted from the sample, so the highest values are more common in it than they were.

The sequences below were run on PfAP2-G AP2 domain (GST-tagged) (assay: gcPBM binding intensity (ln(normalized median fluorescence intensity)); higher = stronger DNA binding).
Method in brief: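 For binding intensity, the highest Masliner-normalised natural-log median intensity across replicate spots of either probe orientation was taken. Protein bound to the array was stained with Alexa488 anti-GST antibody and scanned at 488 nm. The protein, GST-tagged P. falciparum DNA-binding domains from E. coli at about 25 μg on average, had been applied for 1 h to an Agilent 4 × 180k array of primer-extended double-stranded 36-bp intergenic genomic probes and negative controls.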

| Sequence | gcPBM binding intensity (ln) |
| --- | --- |
| AACTTCTTTTTTATAACACACAAAATATAAATACAA [CACACA_site4313] | 10.2 ± 0.43 |
| AATTAATAAGAAAGGTGTACAGAAAAAAAAAAATAT [XGTACX_site2106] | 11.5 ± 0.8 |
| CATATGTAGGGAACAATATAATATGCTTTGAATATG [GTGCAC_negctrl_site524] | 10.2 ± 0.14 |
| AAAGATATTTTTATCTCACACATATAATATATATAT [CACACA_site5478] | 9.84 ± 0.16 |
| CATATTCCCCCCCACACACACACACCCATACATACC [CACACA_site2303] | 11.7 ± 0.71 |
| ATAGAATACATATATGAACACACAGAGTTTTAAAAA [CACACA_site8879] | 10.15 ± 0.042 |
| TGTATTATATATACACAAATATTTATGTGTGTGTTT [XGTACX_negctrl_site475] | 10.1 ± 0.11 |
| ATGACATATAAATATACACACATACGTAAGTATATT [CACACA_site5058] | 9.96 ± 0.11 |
| AATAAAATAATAGGCACACATATATATATATATTAT [CACACA_site273] | 10.1 ± 0.26 |
| TATATCTGTTTATATTGTACACATATATATATATAT [XGTACX_site714] | 11.4 ± 0.93 |
| ATTTAAAAAATATATTGTACATATTTTATTATGTTT [XGTACX_site2984] | 11 ± 0.63 |
| TACACACATTACAGATGTACATAAAATTAAAAAAAT [XGTACX_site1804] | 11.3 ± 0.71 |
| ATGAATTAACCTAATCGTACAATAAATATTATTATA [XGTACX_site596] | 11 ± 0.81 |
| ATAACATAACATAATACACACATATAAAAAAGAAAT [CACACA_site3028] | 10.1 ± 0.18 |
| ATAACTTTTGCGCGTACACACATTTATCCTCTTTAT [CACACA_site209] | 11.7 ± 0.96 |
| ATATATATATAGTACGCACACATAGTTGTACATTAA [CACACA_site2787] | 12 ± 1.3 |
| AATTTATTTTTTTAATGTACATATGGTATAAATATA [XGTACX_site8012] | 11.3 ± 0.79 |
| GCAAATGTGAAAACGTGTACACATTTTATTTAATTT [XGTACX_site8000] | 11.7 ± 1 |
| TAAAAATAAAGAAAATGTACATAAATAATAATACAT [XGTACX_site2278] | 11.2 ± 0.69 |

| Sequence | gcPBM binding intensity (ln) |
| --- | --- |
| ATATGGAATAATACGCGTACACACATATATATATTA [XGTACX_site307] | 11.7 ± 1 |
| GTAAGATTTCTTGTTGCATGCGGTAAAAAGTAAAAT [TGCATGCA_site469] | 10.6 ± 0.41 |
| ATATAATAAACGTGTACACAATTAAATTATTATATA [CACACA_site5017] | 11.7 ± 1.1 |
| TTTATACACAAAAAATGTACATATATATAATGAATT [XGTACX_site1195] | 11.2 ± 0.72 |
| ATATATACTATAATAGTGCATTAAAAAAGTAAAAAT | 10.2 ± 0.25 |
| AAAAAAAAAAAAAAAAAAAAAAAAAAAAATAAAAAA [CACACA_negctrl_site59] | 11 ± 0.47 |
| CATATAATAAATAATACACACATATTGGAAATATAT [CACACA_site3212] | 9.98 ± 0.057 |
| GATGATGTTTATTTGTGTACATATTAATACTTAATA [XGTACX_site1902] | 11.4 ± 0.82 |
| ACTTGACACGGACACACACACATATATAAAAAAAAA [CACACA_site4576] | 11.2 ± 0.91 |
| TAAATTATTTATAAAGCACACAAGAAAAAATAAAAT [CACACA_site2132] | 10.2 ± 0.092 |
| ATATATATAATTTGTACACACAAATATGCATATATA [CACACA_site3432] | 11.3 ± 0.98 |
| TAACATTAAAATAAAAGTACTTAATAATATTAAGTA [XGTACX_site5920] | 11.1 ± 0.87 |
| ATATATATAAATATATGTACTAATATATACATATAT [XGTACX_site2289] | 11 ± 0.69 |
| TTTCATTTAGCTTTTACACACTATATATTATTGATT [CACACA_site16] | 9.82 ± 0.11 |
| TTTTTAATATATAAAGATAATAATAAATAAAATTCA [CACACA_negctrl_site657] | 9.46 ± 0.12 |
| TCTTTGTACTTTCACATGTACACCCAAATGGAAATT [CACACA_negctrl_site1442] | 11.8 ± 0.87 |
| GATACACCAAATAACTGTACGCACGTGTAATATTAA [XGTACX_site3441] | 11.6 ± 0.83 |
| CTGAACCCGTTATGGTGTACATAAAATAAGACACAG [XGTACX_site3484] | 11.6 ± 0.96 |
| TAAAGTAAAGACATACTTATTTTCCATCCACTTCTT [CACACA_negctrl_site1288] | 10 ± 0.18 |

| Sequence | gcPBM binding intensity (ln) |
| --- | --- |
| AAAAAAAATATATAAACACACATATTTATATACTCA [CACACA_site4984] | 9.665 ± 0.092 |
| GTATATATGTATATGTGTACATATATTTTATAATAT [XGTACX_site5703] | 11.3 ± 0.79 |
| TTTTTAATCCTTTGCGCATGTAAAATTATATATTTT [TGCATGCA_site306] | 10.1 ± 0.11 |
| TTGTTCTATTTAAGTAGTACATACACACACATATAC [XGTACX_site8484] | 11.5 ± 0.71 |
| ATAACATAAGGAAATACACACATATATAAGTATATA [CACACA_site778] | 10.02 ± 0.021 |
| AATAATATATTTAGGGGTACATAATAATATATTTTA [XGTACX_site8366] | 11.6 ± 1.1 |
| TATATATACATATACACACACACACCGATATATATA [CACACA_site8706] | 10.1 ± 0.26 |
| AACAGACATAGACACACACACATATATTTATTTATA [CACACA_site7571] | 10.11 ± 0.085 |
| TGAATAAATAAGATACGTACACACATATACAAAATA [XGTACX_site7758] | 11.5 ± 0.83 |
| TTTGTTAATATAAAAACACACAAAAATAACATAAAA [CACACA_site2619] | 10.2 ± 0.22 |
| TATATATATATGTGTACACAAAAAATATTATATTAT [CACACA_site5505] | 11.9 ± 0.93 |
| CTTTATATATTTTATTGTACTTAAAAAAAAAAAAAA [XGTACX_site2134] | 11.4 ± 1.1 |
| TTTTTTTTTTTTTTTTTTTGTCTTATATATTACGGA [CACACA_negctrl_site322] | 9.64 ± 0.67 |
| AATTTGTTATGTATATGTACATAAATAGATATATGA [XGTACX_site3930] | 11.2 ± 0.7 |
| TGTGTCAAATAATTAATGTCATATATATTTTGTATA [CACACA_negctrl_site1479] | 9.675 ± 0.078 |
| TTTTTATTTTTGTAGTGTACTTTATTTTTTTTGTTT [XGTACX_site8887] | 11.6 ± 0.91 |
| AAAATATATACACAAACATGCATATAATAAATAAAT [TGCATGCA_site711] | 9.895 ± 0.064 |
| ATACTATAATAATACACACTCATTAGATATATAAAG [CACACA_site7787] | 9.99 ± 0.12 |
